{"source": "the supplement of paper PMC7556523", "note": "A number with no mark means an inactive call."}
{"tested_on": "Sporothrix brasiliensis CBS 133006", "test": "growth inhibition relative to untreated control; higher = more growth inhibition (more antifungal activity), active = 80 or more; extreme values may be limits of the assay", "details": "1 µM; 48 h", "method_in_brief": "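Each value is the percent growth inhibition compared with cells left untreated. Reference isolates were grown as yeast-form cells in brain heart infusion broth with 2% glucose for 7 days at 36°C, then exposed at 1 x 10^5 CFU/ml to library compounds at a final 1 μM for 48 h at 35°C in 5% CO2. Growth was inspected visually under an inverted light microscope and quantified by spectrophotometric readings, with runs in quadruplicate.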"}
{"smiles": "CO/C=C(/C(=O)OC)c1ccccc1Oc1cc(Oc2ccccc2C#N)ncn1", "growth inhibition": "95.5% (active)"}
{"smiles": "O=C1O[C@@H](CO)CN1c1cc(F)c(C2=CCN(Cc3ccccc3)CC2)c(F)c1", "growth inhibition": "6.75%"}
{"smiles": "CC1(C)OB(O)c2ccc(C3=NOC(c4cc(Cl)c(F)c(Cl)c4)(C(F)(F)F)C3)cc21", "note": "(centres undefined)", "growth inhibition": "0.5%"}
{"smiles": "CCc1nn(C)c(C(=O)NCc2ccc(Oc3ccc(C)cc3)cc2)c1Cl", "growth inhibition": "93.2% (active)"}
{"smiles": "Nc1c2c(nc3sc4c(c13)CCCC4)CCCC2", "growth inhibition": "6.75%"}
{"smiles": "Cc1cccc(C(=O)Nc2ccnc(N(C)C3CCN(CC(C)C)CC3)c2)c1", "growth inhibition": "5.5%"}
{"smiles": "CC1COC(Cn2cncn2)(c2ccc(Oc3ccc(Cl)cc3)cc2Cl)O1", "note": "(centres undefined)", "growth inhibition": "97% (active)"}
{"smiles": "CC(C)(C)C(O)C(Oc1ccc(-c2ccccc2)cc1)n1cncn1", "note": "(centres undefined)", "growth inhibition": "67.5%"}
{"smiles": "O=C1O[C@@H](COc2ccon2)CN1c1cc(F)c(C2=CCN(Cc3ccccc3)CC2)c(F)c1", "growth inhibition": "2%"}
{"smiles": "CO/N=C(\\C(=O)OC)c1ccccc1CO/N=C(\\C)c1cccc(C(F)(F)F)c1", "growth inhibition": "96.8% (active)"}
{"smiles": "Cc1nn(Cc2ccccc2)c(Cl)c1C(=O)NC1CCCCCC1", "growth inhibition": "21.5%"}
{"smiles": "Cc1nn(C)c(C)c1NS(=O)(=O)c1c(Cl)cc(-c2ccnc(N3CCNCC3)c2)cc1Cl", "growth inhibition": "15.2%"}
{"smiles": "CO[C@@H]1CN(c2ccc(C#CC3(O)CN4CCC3CC4)c(Cc3ccccc3)n2)C[C@H]1O", "note": "(some centres undefined)", "growth inhibition": "9.75%"}
{"smiles": "Cc1cc(C2=NOC(c3cc(Cl)c(F)c(Cl)c3)(C(F)(F)F)C2)ccc1C(=O)NCc1ccc2c(c1)C(C)(C)OB2O", "note": "(centres undefined)", "growth inhibition": "14.5%"}
